PubChem BioAssay

Assay: growth suppression of yeast trafficking mutant, preliminary HTS, modulators of trafficking downstream of Golgi apparatus project, 1536-format plate, OD 615 nm (AID 637)
Details: yeast transport mutant growth, absorbance 615 nm, 18 h; active compounds read high; in the data active = inhibition above about 30%; inactive = the rest

inhibition, inactive:
Cc1ccc(-c2nc(N)n(C(=O)c3cccnc3)n2)cc1 0.33%
COc1ccccc1N1CCN(C(=O)c2ccc3nc(-c4ccco4)c(-c4ccco4)nc3c2)CC1 -4.1%
Cc1ccc(OCC(=O)N2CCN(C(=O)CCC3CCCC3)CC2)cc1 -2.33%
O=c1c2[nH]c3cccc(Cl)c3c2ncn1CCN1CCCCC1 0.49%
O=C(CS(=O)(=O)c1cn(Cc2ccc(Cl)cc2)c2ccccc12)N1CCOCC1 -2.62%
CCCC(=O)Nc1ccc(NC(=O)c2ccccc2OC)cn1 -4.43%
CC(C)CCNC(=O)C(c1ccco1)N(CC1CCCO1)C(=O)Cn1nnc2ccccc21 (stereo not given) -0.16%
Cn1cnnc1Sc1nc2c(c(=O)n(C)c(=O)n2C)n1C -9.09%
CC(CCc1ccccc1)NC(=O)c1ccc(Br)o1 (stereo not given) 0.63%
O=C1CC(c2ccsc2)c2cc3c(cc2N1)OCCO3 (stereo not given) -5.25%
Nc1nonc1-n1nnc(C(=O)c2ccccc2)c1-c1ccccc1 6.03%
C#CC1(O)CC(C)N(C)C(C)C1 (stereo not given) -4.6%
Cc1ccc(S(=O)(=O)CCC(=O)Nc2ccc3c(c2)OCO3)cc1 -2.22%
Cc1ccc(C)c2[nH]c(=O)c(CCNC(=O)c3ccc(Br)o3)cc12 -4.6%
O=c1c2ccccc2nc(SCc2cn3ccsc3n2)n1-c1ccc(F)cc1 1.43%
Cn1c(SCC(=O)c2ccc(-c3ccccc3)cc2)nnc1-c1ccco1 9.68%
O=C(NCCSCc1ccco1)Nc1cccc(Cl)c1 -3.97%
Cn1nnc2c(sc3nc(N4CCOCC4)c4c(c32)CCCC4)c1=O -5.08%
CCOc1cc(NC(=O)c2ccco2)c(OCC)cc1NC(=O)COc1ccccc1C -6.19%
CCOc1ccc(OCC)c2sc(C)nc12 1.48%
COC(=O)c1[nH]c2ccccc2c1NS(=O)(=O)c1ccc(OC)cc1OC -3.82%
CC(NC(=O)c1ccco1)c1ccc2c(c1)OCCO2 (stereo not given) -1.43%
CCC(C)NC(=O)CSC1=Nc2ccccc2C2=NC(CC(=O)NCc3ccccc3)C(=O)N12 (stereo not given) -3.02%
Cc1nnc(N(C)C(=O)c2cccnc2)s1 3.33%
COc1ccc(N2C(=O)C3CCCN3C2c2ccc(F)cc2)cc1Cl (stereo not given) -6.94%
CCCn1c(SCC(=O)Nc2nnc(-c3ccccc3)s2)nnc1-c1ccccn1 25%
CN(C1CCCCC1)S(=O)(=O)c1ccc(S(=O)(=O)N2CCCC2)cc1 -4.92%
O=C(CN1CCN(C2CCCCC2)CC1)Nc1ccccc1-c1ccccc1 1.9%
COc1cccc(-n2nnc3c(=O)n(Cc4cccc(F)c4)cnc32)c1 16.8%
Cc1ccc(-n2c(SCC3CCCCO3)nnc2-c2ccco2)cc1 (stereo not given) -8.5%
Cc1ccc(-n2nnnc2SCC(=O)N2CCc3ccccc3C2)cc1 0.48%
CCOC(=O)c1cccc(NC(=O)C2CCN(S(=O)(=O)c3cccs3)CC2)c1 -3.81%
CCn1c(CSc2ncccn2)nnc1SCC(=O)N1c2ccccc2CC1C (stereo not given) 5.41%
Cc1cc(C(=O)Nc2sc3c(c2C#N)CCCCC3)cs1 -4.1%
CCN(CC)c1ccc2c(C)c(-c3ccc(N)cc3)c(=O)oc2c1 12.3%
N#CC(C(=O)Nc1ccc(Cl)c(Cl)c1)=C1Nc2ccccc2N1 -1.61%
CCn1nnnc1SCC(=O)N1CCOCC1 3.44%
CCN(CC(=O)NCc1cccs1)C(=O)c1cc(S(=O)(=O)N2CCOCC2)ccc1C -10%
O=C(Nc1ccc2c(c1)OCO2)c1ccc(Br)c(S(=O)(=O)N2CCCC2)c1 -0.16%
COc1ccc(CNS(=O)(=O)c2ccc3oc(C(=O)O)c(C)c3c2)cc1 -2.46%
